“And” between values parts separate entries of the source, which are not always exact repeats. Equal values may be shown once.
Key:
[1] = system: Botulinum neurotoxin type F light chain protease (Clostridium botulinum); test: Botulinum neurotoxin type F light chain protease inhibition, multiplex microsphere flow cytometry, validation set (AID 588459); details: multiplex microsphere protease substrate cleavage assay, at 10 µM, stronger effect = higher value
[2] = target: Botulinum neurotoxin type A (Clostridium botulinum) (UniProt P0DPI0); test: BoNT/A light chain protease inhibitors, biochemical, multiplex microsphere flow cytometry, validation set (AID 588460); details: at 10 µM, stronger effect = higher value
[3] = target: Lethal factor (Bacillus anthracis) (UniProt P15917); test: Lethal factor protease inhibitors, Bacillus anthracis, multiplex microsphere cleavage assay, validation set (AID 588461); details: flow cytometry, at 10 µM, stronger effect = higher value

Measured: inhibition

Chain of Lethal factor (Bacillus anthracis) (P15917 whole entry, looked up): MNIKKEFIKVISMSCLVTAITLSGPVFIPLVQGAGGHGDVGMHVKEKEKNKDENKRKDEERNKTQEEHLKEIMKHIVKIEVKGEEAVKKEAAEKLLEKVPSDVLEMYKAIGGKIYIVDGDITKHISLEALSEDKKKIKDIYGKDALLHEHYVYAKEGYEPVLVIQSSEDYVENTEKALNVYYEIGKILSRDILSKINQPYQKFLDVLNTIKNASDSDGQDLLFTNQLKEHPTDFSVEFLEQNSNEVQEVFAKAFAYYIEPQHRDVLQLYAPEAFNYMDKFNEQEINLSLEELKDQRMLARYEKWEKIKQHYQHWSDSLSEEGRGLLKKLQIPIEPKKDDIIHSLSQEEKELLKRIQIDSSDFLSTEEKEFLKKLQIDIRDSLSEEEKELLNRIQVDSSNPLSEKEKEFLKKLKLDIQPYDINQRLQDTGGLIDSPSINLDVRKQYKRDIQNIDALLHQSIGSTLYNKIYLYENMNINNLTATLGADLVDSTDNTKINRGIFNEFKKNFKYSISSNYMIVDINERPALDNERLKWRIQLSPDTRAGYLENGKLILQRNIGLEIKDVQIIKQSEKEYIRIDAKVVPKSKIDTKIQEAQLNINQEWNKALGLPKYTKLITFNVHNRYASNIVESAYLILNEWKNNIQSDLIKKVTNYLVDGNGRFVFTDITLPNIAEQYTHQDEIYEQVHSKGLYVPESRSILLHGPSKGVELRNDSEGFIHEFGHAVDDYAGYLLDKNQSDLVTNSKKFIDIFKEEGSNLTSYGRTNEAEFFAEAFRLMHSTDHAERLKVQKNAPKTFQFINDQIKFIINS
Chain of Botulinum neurotoxin type A (Clostridium botulinum) (P0DPI0 whole entry, looked up): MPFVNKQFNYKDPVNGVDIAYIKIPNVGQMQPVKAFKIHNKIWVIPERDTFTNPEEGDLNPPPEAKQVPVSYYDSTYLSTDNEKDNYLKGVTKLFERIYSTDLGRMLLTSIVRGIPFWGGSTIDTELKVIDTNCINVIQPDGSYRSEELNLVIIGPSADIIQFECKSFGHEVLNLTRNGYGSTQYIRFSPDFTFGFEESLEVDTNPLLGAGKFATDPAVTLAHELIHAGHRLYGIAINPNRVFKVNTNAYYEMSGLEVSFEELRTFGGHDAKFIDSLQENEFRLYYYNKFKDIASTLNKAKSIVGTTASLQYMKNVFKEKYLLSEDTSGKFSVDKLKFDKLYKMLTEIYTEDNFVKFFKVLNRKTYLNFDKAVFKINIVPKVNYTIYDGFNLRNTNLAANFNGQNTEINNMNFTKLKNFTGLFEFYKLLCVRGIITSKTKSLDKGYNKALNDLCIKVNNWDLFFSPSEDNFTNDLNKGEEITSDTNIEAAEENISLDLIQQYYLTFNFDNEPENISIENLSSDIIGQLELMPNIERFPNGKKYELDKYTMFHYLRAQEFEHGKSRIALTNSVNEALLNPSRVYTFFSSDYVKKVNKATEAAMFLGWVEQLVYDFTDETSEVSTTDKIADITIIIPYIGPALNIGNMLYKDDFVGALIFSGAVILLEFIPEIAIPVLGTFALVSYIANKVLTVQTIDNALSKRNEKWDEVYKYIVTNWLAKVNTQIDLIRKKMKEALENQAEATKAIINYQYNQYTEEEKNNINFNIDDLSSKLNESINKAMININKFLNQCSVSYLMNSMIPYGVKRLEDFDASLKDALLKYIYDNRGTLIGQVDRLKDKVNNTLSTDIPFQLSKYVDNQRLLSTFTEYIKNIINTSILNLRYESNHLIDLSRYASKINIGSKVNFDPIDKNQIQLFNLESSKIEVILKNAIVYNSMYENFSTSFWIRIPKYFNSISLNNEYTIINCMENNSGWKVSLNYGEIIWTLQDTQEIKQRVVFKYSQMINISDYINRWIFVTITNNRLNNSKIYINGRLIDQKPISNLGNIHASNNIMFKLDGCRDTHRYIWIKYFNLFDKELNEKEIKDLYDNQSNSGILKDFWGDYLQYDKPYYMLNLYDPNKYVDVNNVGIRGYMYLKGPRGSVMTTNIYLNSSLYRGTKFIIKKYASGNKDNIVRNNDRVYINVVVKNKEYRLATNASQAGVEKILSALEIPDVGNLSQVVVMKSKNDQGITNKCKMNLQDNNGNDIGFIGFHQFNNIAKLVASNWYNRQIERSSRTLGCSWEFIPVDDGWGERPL

CN(C)CCCN1c2ccccc2Sc2ccc(Cl)cc21
inactive: [1] -3.6% and 2.8% | [2] 0.6% | [3] -0.5% and 0.1%

S=C(NCCOCCOCCNC(=S)Nc1ccccc1)Nc1ccccc1
inactive: [1] 1.9% | [2] 2% | [3] -3.8%

O=C(O)CCCc1ccccc1
inactive: [1] -3.3% | [2] -2.3% | [3] -6.6%

Cc1cnc(C(=O)N2CCCC(C(=O)c3ccc(Cl)cc3C)C2)cn1 (stereo not given)
inactive: [1] 1.4% | [2] 0.4% | [3] -0.9%

COC(=O)C1=C(C)N(Cc2ccco2)C(=O)/C1=C\c1ccc([N+](=O)[O-])cc1
inactive: [1] 1% | [2] -0.6% | [3] -3.7%

O=c1[nH]cnc2c1ncn2[C@@H]1O[C@H](CO)[C@@H](O)[C@H]1O
inactive: [1] 1.2% | [2] 0.1% | [3] -8%

O=C(O)C(O)c1ccccc1 (stereo not given)
inactive: [1] 1.5% | [2] -1.4% | [3] 1.3%

CC(=O)[C@@]1(O)CC[C@H]2[C@@H]3CCC4=CC(=O)CC[C@]4(C)[C@H]3CC[C@@]21C
inactive: [1] 11.2% | [2] 0.4% | [3] -5.7%

O=C(CS(=O)(=O)c1ccccc1)c1ccc2c(c1)OCCO2
inactive: [1] 3.2% | [2] 0.7% | [3] 2.2%

C=C(C)Cn1c(NCCOC)nc2c1c(=O)[nH]c(=O)n2C
inactive: [1] 0.2% | [2] -0.3% | [3] -5.2%

From PubChem BioAssay
